# Measurements: PubChem BioAssay (NCATS)
# “And” between values parts separate entries of the source, which are not always exact repeats. Equal entries are not always repeated. Results filed as inconclusive are left out. Where a call stands in place of a potency, no number is given. Unmarked numbers belong to inactive results. The source made the active and inactive calls. Calls come from the whole dose curve; as a rule, active = well fitted curve in the direction sought with a large enough effect; inconclusive = small, poorly fitted or top-dose-only effect, or another doubt; inactive = no such curve, though single readings can be large; an effect the other way counts as inactive or inconclusive.
# Columns and labels:
# [1] = biological target: Cytochrome P450 3A7 (Homo sapiens) (UniProt P24462); test: Cytochrome P450 family 3 subfamily A member 7 (CYP3A7) small molecule antagonists: luciferase biochemical qHTS assay (AID 1963596); note: nearly all actives have a fitted effect of over 40% in size
# Sequence of Cytochrome P450 3A7 (Homo sapiens) (P24462 whole entry, looked up): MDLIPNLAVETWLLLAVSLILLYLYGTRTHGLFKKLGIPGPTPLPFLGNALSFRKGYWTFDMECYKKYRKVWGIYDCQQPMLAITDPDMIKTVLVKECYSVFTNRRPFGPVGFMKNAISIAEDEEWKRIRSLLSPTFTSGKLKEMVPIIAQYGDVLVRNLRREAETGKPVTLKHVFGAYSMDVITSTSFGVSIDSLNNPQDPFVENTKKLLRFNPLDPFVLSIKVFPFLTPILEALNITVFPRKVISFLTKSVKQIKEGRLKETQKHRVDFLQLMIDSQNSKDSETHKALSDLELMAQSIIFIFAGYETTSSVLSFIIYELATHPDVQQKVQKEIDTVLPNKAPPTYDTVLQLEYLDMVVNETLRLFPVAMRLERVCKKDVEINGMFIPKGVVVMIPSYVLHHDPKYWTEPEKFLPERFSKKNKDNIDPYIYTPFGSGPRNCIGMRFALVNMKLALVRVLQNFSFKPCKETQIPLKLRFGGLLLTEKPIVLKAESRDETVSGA
# How it was run: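 Luminescence read-out (relative luminescence units) after 20 min with detection reagent, which stops the reaction. Enzyme, proluciferin substrate and compound preincubated 10 min, RT; NADPH regeneration system then started 1 h reaction. Ketoconazole as positive control.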
# [2] = Viability qHTS for spleen associated tyrosine kinase inhibitor (SYKi) drug resistant MV4-11 cells (AID 1963824); note: nearly all actives have a fitted effect of over 35% in size; note: potency is the fitted concentration of half-maximal effect
# How it was run: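 SYK inhibitor-resistant MV4-11 AML cells, 500 per well, added to predispensed compounds and incubated 72 hr at 37 C, 5% CO2. Viability measured by CellTiter-Glo luminescence after 10 min at room temperature.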
# [3] = Cellular viability qHTS for adrenocortical cancer (ACC) cell line NCI-H295R (AID 1963990); note: nearly all actives have a fitted effect of over 60% in size; note: potency is the fitted concentration of half-maximal effect
# How it was run: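 Luminescent ATP read-out (CellTiter-Glo, 20 min RT) after 48 h drug exposure of NCI-H295R cells; a titration up to 46 uM final. Data normalized to doxorubicin (100% inhibition) and DMSO (0%); 4-parameter fit gives IC50, max response.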
# [4] = Quantitative highthroughput screen to assess conditional lethalithy of NOMO1 cells grown in RPMI1640 with untreated serum (RPMI+s) (AID 1963876); note: nearly all actives have a fitted effect of over 35% in size; note: potency is the fitted concentration of half-maximal effect
# How it was run: (§1)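 Each medium arm—HPLM with 10% dialyzed FBS, or RPMI1640 with 5 mM glucose and 10% untreated or dialyzed FBS—was screened against an 11-point, 3-fold compound titration for 48 h at 37 °C, with CellTiter-Glo luminescence as endpoint.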
# [5] = Quantitative highthroughput screen to assess conditional lethalithy of NOMO1 cells grown in RPMI1640 with dialyzed fetal bovine serum (RPMI+ds) (AID 1963877); note: nearly all actives have a fitted effect of over 30% in size; note: potency is the fitted concentration of half-maximal effect; for Viability: series mostly up to about 46 µM
# How it was run: as §1
# [6] = Quantitative highthroughput screen to assess conditional lethalithy of NOMO1 cells grown in Human Plasma-Like Medium with dialyzed fetal bovine serum (HPLM+ds) (AID 1963878); note: nearly all actives have a fitted effect of over 35% in size
# How it was run: as §1
# [7] = Quantitative highthroughput screen to assess conditional lethalithy of P12 Ichikawa cells grown in Human Plasma-Like Medium with dialyzed fetal bovine serum (HPLM+ds) (AID 1963879); settings: Potency: viability; note: nearly all actives have a fitted effect of over 35% in size; note: potency is the fitted concentration of half-maximal effect; for Viability: series mostly up to about 46 µM
# How it was run: as §1
# [8] = Quantitative highthroughput screen to assess conditional lethalithy of P12 Ichikawa cells grown in RPMI1640 with dialyzed fetal bovine serum (RPMI+ds) (AID 1963880); settings: Potency: P12-Ichikawa viability; note: nearly all actives have a fitted effect of over 35% in size; note: potency is the fitted concentration of half-maximal effect
# How it was run: as §1
# [9] = Quantitative highthroughput screen to assess conditional lethalithy of P12 Ichikawa cells grown in RPMI1640 with untreated serum (RPMI+s) (AID 1963881); settings: Potency: viability; note: nearly all actives have a fitted effect of over 35% in size; note: potency is the fitted concentration of half-maximal effect; for Viability: series mostly up to about 46 µM
# How it was run: as §1
# [10] = Quantitative highthroughput screen to assess conditional lethalithy of SEM cells grown in Human Plasma-Like Medium with dialyzed fetal bovine serum (HPLM+ds) (AID 1963882); note: nearly all actives have a fitted effect of over 35% in size; note: potency is the fitted concentration of half-maximal effect; for Viability: series mostly up to about 46 µM
# How it was run: as §1
# [11] = Quantitative highthroughput screen to assess conditional lethalithy of SEM cells grown in RPMI1640 with unreated serum (RPMI+s) (AID 1963883); note: nearly all actives have a fitted effect of over 35% in size; note: potency is the fitted concentration of half-maximal effect
# How it was run: as §1
# [12] = Quantitative highthroughput screen to assess conditional lethalithy of SEM cells grown in RPMI1640 with dialyzed fetal bovine serum (RPMI+ds) (AID 1963884); note: nearly all actives have a fitted effect of over 35% in size; note: potency is the fitted concentration of half-maximal effect; for Viability: series mostly up to about 46 µM
# How it was run: as §1
# [13] = Cellular viability qHTS for adrenocortical cancer (ACC) cell line SW-13 (AID 1963989); settings: SW-13 ACC cells viability, CellTiter-Glo, 48 h; activity (max response): hits give low values;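 note: cells grown in serum-free medium with ITS supplement; nearly all actives have a fitted effect of over 65% in size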
# How it was run: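 SW-13 cells in ITS-supplemented serum-free DMEM were plated overnight, then exposed for 48 h at 37C to compound titrations (up to 46 uM final). Viability was read by CellTiter-Glo luminescence; four-parameter logistic fits gave IC50 and efficacy.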
compound,measurement,setting,value
O=c1[nH]c(=O)c2[nH]c(=O)[nH]c2[nH]1,"activity change, negative = inhibition",[1],3.23% [at 11.5 µM]
same,"viability, % of control",[2],120% [at 9.25 µM]
same,Potency,[3],2660 nM (active)
CC1(C)NC(=O)N(c2ccc([N+](=O)[O-])c(C(F)(F)F)c2)C1=O,Potency,[1],inactive
same,Potency,[4],inactive
same,Potency,[5],inactive
same,Potency,[6],inactive
same,Potency,[7],inactive
same,Potency,[8],inactive
same,Potency,[9],inactive
same,Potency,[10],inactive
same,Potency,[11],inactive
same,Potency,[12],inactive
same,Potency,[3],inactive
NNc1nncc2ccccc12,Potency,[1],inactive
same,Potency,[4],inactive
same,Potency,[5],inactive
same,Potency,[6],inactive
same,Potency,[7],inactive
same,Potency,[8],inactive
same,Potency,[9],inactive
same,Potency,[10],inactive
same,activity (max response),[13],12.3% and -11.3%
same,Potency,[3],inactive
CCNC(=O)Nc1ccc(Oc2ncnc(N)c2C=NOC)cc1Cl,Potency,[1],inactive
same,Potency,[4],inactive
same,Potency,[5],inactive
same,Potency,[6],inactive
same,Potency,[7],inactive
same,Potency,[8],inactive
same,Potency,[9],inactive
same,Potency,[10],1050 nM (active)
same,Potency,[12],935 nM (active)
CC(C(=O)O)c1ccc2c(c1)Cc1cccnc1O2 (centres undefined),Potency,[1],inactive
same,Potency,[2],inactive
same,activity (max response),[13],-0.725%
same,Potency,[3],inactive
CN1CCN(CC(=O)N2c3ccccc3C(=O)Nc3cccnc32)CC1,"activity change, negative = inhibition",[1],12.3% [at 4.83 µM]
same,"viability, % of control",[2],96.6% [at 4.97 µM]
same,"activity change, negative = viability loss",[3],-2.51% [at 3.81 µM]
O=c1[nH]c(=O)n([C@H]2C[C@H](O)[C@@H](CO)O2)cc1Br,Potency,[1],inactive
same,Potency,[2],8410 nM (active)
same,activity (max response),[13],-6.63%
same,Potency,[3],inactive
NCC1CCC(C(=O)Oc2ccc(CCC(=O)O)cc2)CC1 (centres undefined),Potency,[1],inactive
same,Potency,[2],inactive
same,activity (max response),[13],3.63%
same,Potency,[3],inactive
NC[C@H]1O[C@H](O[C@H]2[C@H](O[C@@H]3O[C@H](CO)[C@@H](O)[C@H]3O)C(O)[C@H](N)C[C@@H]2N)[C@H](N)[C@@H](O)[C@@H]1O (some centres undefined),"activity change, negative = inhibition",[1],16.1% [at 11.5 µM]
same,"viability, % of control",[2],95.3% [at 9.25 µM]
same,activity (max response),[13],8.3%
same,"activity change, negative = viability loss",[3],0.419% [at 9.17 µM]
CCCCCCCC(=O)OCC(O)CO (centres undefined),Potency,[1],inactive
same,Potency,[2],inactive
same,Potency,[3],inactive
Nc1ccn(C2CO[C@H](CO)O2)c(=O)n1 (some centres undefined),Potency,[1],inactive
same,Potency,[4],inactive
same,Potency,[5],inactive
same,Potency,[6],inactive
same,Potency,[7],inactive
same,Potency,[8],inactive
same,Potency,[9],inactive
same,Potency,[10],inactive
same,Potency,[11],inactive
same,Potency,[12],inactive
Cc1[nH]c(=O)c(C#N)cc1-c1ccc2nccn2c1,Potency,[1],inactive
same,Potency,[4],inactive
same,Potency,[5],inactive
same,Potency,[6],inactive
same,Potency,[7],inactive
same,Potency,[8],inactive
same,Potency,[9],inactive
same,Potency,[10],inactive
same,Potency,[11],inactive
same,Potency,[12],inactive
same,activity (max response),[13],11.7%
same,Potency,[3],inactive
COc1ccc([C@@H]2CC(=O)c3c(O)cc(O[C@@H]4O[C@H](CO[C@@H]5O[C@@H](C)[C@H](O)[C@@H](O)[C@@H]5O)[C@@H](O)[C@H](O)[C@@H]4O)cc3O2)cc1O,Potency,[1],inactive
same,Potency,[4],inactive
same,Potency,[6],inactive
same,Potency,[7],inactive
same,Potency,[8],inactive
same,Potency,[9],inactive
same,Potency,[10],inactive
same,Potency,[11],inactive
same,Potency,[12],inactive
CC(=O)Nc1c(I)c(NC(C)=O)c(I)c(C(=O)O)c1I,Potency,[1],inactive
same,activity (max response),[13],2.04%
Cc1cccc(C(=O)O)c1O,Potency,[1],inactive
same,activity (max response),[13],14.1%
CC[C@H](C)C(=O)O[C@H]1C[C@H](O)C=C2C=C[C@H](C)[C@H](CC[C@@H](O)C[C@@H](O)CC(=O)O)[C@H]21,Potency,[1],inactive
same,Potency,[4],inactive
same,Potency,[5],inactive
same,Potency,[7],inactive
same,Potency,[9],inactive
same,Potency,[10],inactive
same,Potency,[11],inactive
same,Potency,[12],inactive
same,activity (max response),[13],-19.4%
COc1nc(N)nc2c1ncn2[C@@H]1O[C@H](CO)[C@@H](O)[C@@H]1O,Potency,[1],inactive
same,Potency,[4],inactive
same,Potency,[5],inactive
same,Potency,[6],inactive
same,Potency,[8],inactive
same,Potency,[9],inactive
same,Potency,[10],inactive
same,Potency,[11],inactive
same,Potency,[12],inactive
same,activity (max response),[13],-9.37%
same,Potency,[3],inactive
CCOC(=O)N1CCN([N+]([O-])=NOc2ccc([N+](=O)[O-])cc2C#N)CC1,Potency,[1],inactive
same,Potency,[4],3320 nM (active)
same,Potency,[5],2960 nM (active)
same,Potency,[7],1050 nM (active)
same,Potency,[8],1050 nM (active)
same,Potency,[9],1050 nM (active)
same,Potency,[10],1180 nM (active)
same,Potency,[11],1050 nM (active)
same,Potency,[12],1050 nM (active)
CCNC(=O)Nc1ccc2ncc(Nc3ccc(C)cc3)nc2n1,Potency,[1],inactive
same,Potency,[8],inactive
same,Potency,[9],inactive
CCN1CCC[C@H]1CNC(=O)c1c(O)c(Cl)cc(Cl)c1OC,Potency,[1],inactive
same,activity (max response),[13],8.2%
CN/C(=C\[N+](=O)[O-])NCCSCc1csc(CN(C)C)n1,Potency,[1],inactive
same,activity (max response),[13],7.35%
CC(S)C(=O)NCC(=O)O (centres undefined),Potency,[1],inactive
same,Potency,[4],inactive
same,Potency,[5],inactive
same,Potency,[7],inactive
same,Potency,[8],inactive
same,Potency,[9],inactive
same,activity (max response),[13],6.56% and -5.95%
same,Potency,[3],inactive
CS(=O)(=O)OCCCCOS(C)(=O)=O,Potency,[1],inactive
same,Potency,[11],20900 nM (active)
same,Potency,[12],20900 nM (active)
same,activity (max response),[13],4.16%
same,Potency,[3],inactive
